Rows were chosen to be rich in hits. Some 8% of all compounds tested hit in one or more screens of this group.
KB-3-1 cytotox: KB-3-1 parental cell cytotoxicity; KB-3-1 viability, CellTiter-Glo ATP luminescence, 72 h; Potency, µM (doses to about 46.1 µM), most hits filed as cytotoxic; actives 1.4% (n = 400,000); AID 1347075; further: on the % scale 0 is the no-effect control and ±100 the full control effect; nearly all actives have a fitted effect of over 60% in size
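KB-3-1 parental drug-naive adenocarcinoma cells in DMEM/10% FBS, incubated 72 h at 37 C with pin-transferred compounds across a concentration series. Viability by CellTiter-Glo luminescence; concentration-response curves fitted after normalization.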
KB-V1 MDR tox: kills drug-selected multidrug resistant KB-V1 cells | actives 3.4% (n = 400,000) | KB-V1 MDR cells viability, CellTiter-Glo, 72 h | Potency, µM (titrated, usually from 46.1 µM), hits mostly cytotoxic; further: on the % scale 0 is the no-effect control and ±100 the full control effect; nearly all actives have a fitted effect of over 60% in size
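Potencies derive from concentration-effect curves fitted to normalized luminescence (CellTiter-Glo) of KB-V1 cells treated for 72 h at 37 degrees C in phenol-red-free DMEM containing 10% FBS.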
MCF10A rereplic: inducers of DNA re-replication in MCF 10A breast cells; MCF 10A DNA re-replication, Hoechst nuclear intensity, 48 h; Potency, µM (series often up to 46.1 µM), for the others: at the top dose activity, positive = re-replication, usual class: activators; actives 2.9% (n = 350,000); AID 624296; further: % of control where 0% means no effect; nearly all actives have a fitted effect of over 50% in size
HT1080NT lethal: kills 2HG-producing HT-1080-NT fibrosarcoma cells | HT-1080-NT fibrosarcoma viability, CellTiter-Glo ATP luminescence, 48 h | Potency, µM (titrated, usually from 46.1 µM), without a hit: at the top dose activity, negative = less viability, hits mostly cytotoxic | actives 1.6% (n = 360,000);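 further: NT is the 2HG producing partner of a matched IDH1 knockdown line; 0% = DMSO-treated cells and -100% = media-only wells without cells; nearly all actives have a fitted effect of over 55% in size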
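Toxicity toward the 2HG-producing NT line was scored as %Activity, normalised to DMSO and no-cell wells, from CellTiter-Glo luminescence after 48 hours' treatment.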
HT1080 IDH1KD tx: HT-1080 IDH1 knockdown cell toxicity (counter line) | actives 2% (n = 360,000) | Potency, µM (top dose mostly 46.1 µM), for inactives: at the highest dose activity, negative = toxicity, actives largely listed as cytotoxic | HT-1080 IDH1 knockdown viability, ATP luminescence, 48 h;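 further: 0% = DMSO wells and -100% = cell-free medium wells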
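Assay cells: HT-1080 with IDH1 knockdown, 750 per well, RPMI/5% FBS. Exposure: 48 h at 37 °C following 2 h pre-incubation. Read: CellTiter-Glo luminescence; fitted concentration-response, curve class assigned.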
SW480 rerep: DNA re-replication induction in SW480 cells; actives 1.8% (n = 340,000); SW480 DNA re-replication, Hoechst DNA content imaging, 48 h; AID 624297; Potency, µM (series often up to 46.1 µM), for the others: top-dose re-replication activation, most hits filed as activators; further: % of control where 0% means no effect; nearly all actives have a fitted effect of over 55% in size
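Quantitative HTS format with DMSO vehicle controls; 48 hr drug incubation at 37 C, then 40 min Hoechst staining and scanning imager measurement at 405 nm excitation.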
* = called active by the depositor; i = inactive; ? = inconclusive; / = not tested or not shown; ! = not confirmed by another sample. The call rests on the fitted dose curve; in most records, active means well fitted curve in the direction sought with a large enough effect; inconclusive means small, poorly fitted or top-dose-only effect, or another doubt; inactive means no such curve, though single readings can be large; an effect the other way counts as inactive or inconclusive. Potency means the concentration at half of the fitted maximal effect.

SMILES | KB-3-1 cytotox | KB-V1 MDR tox | MCF10A rereplic | HT1080NT lethal | HT1080 IDH1KD tx | SW480 rerep
CCN(Cc1ccc(OC)c(COC)c1)CC1CCCN(CCc2cccc(OC)c2)C1 (centres undefined) | i | i | 15% | -28% | -28% | 9%
O=C(Nc1nnc(S(=O)(=O)N2CCCc3ccccc32)s1)c1ccccc1Br | i | i | / | / | / | /
Cc1nc([N+](=O)[O-])c(Br)n1CC(=O)c1ccc(Br)cc1 | ? | ? | ? | 21µM* | ? | ?
CC1=C(c2ccc(C)cc2)S(=O)(=O)N(Cc2ccc(C(=O)Nc3ccc(C)c(F)c3)cc2)C1=O | i | i | / | / | / | /
O=C(/C=C/c1cccc([N+](=O)[O-])c1)c1cccs1 | ? | ? | 3.3µM* | 10µM* | 16µM* | 5.8µM*
CCCn1c(N)c(C(=O)CSc2nnc(Cc3ccccc3)o2)c(=O)n(C)c1=O | i | 10µM* | 20% | -17% | ? | -2%
Cc1ccc(N/C=C/C(=O)c2sc(-c3ccccc3)nc2C)cc1 | ? | ? | 9.2µM* | ? | ? | 14%
CCN(CC)c1ccc(/C=C/c2ccnc3ccccc23)cc1 | ? | i | / | / | / | /
Cc1ccc(-c2nc(SCC(=O)Nc3cc(S(=O)(=O)N4CCCCC4)ccc3Cl)n[nH]2)cc1 | ? | 16µM* | ? | -20% | -15% | 11%
O=C(CN1CCN(S(=O)(=O)c2ccc(F)cc2)CC1)Nc1ccc2c(c1)OCCO2 | i | ? | -1% | -12% | -1% | -3%
COc1ccc(Cl)cc1NC(=O)Cn1nnc2sc(-c3ccccc3)cc2c1=O | i | i | / | / | / | /
COC(=O)N1CCCc2cc(S(=O)(=O)NCc3ccccc3)ccc21 | i | ? | / | / | / | /
CC(C)(C)NCC(O)COc1c(F)cc(Br)cc1F (centres undefined) | i | i | -21% | 9% | 0% | -5%
Cc1ccc(S(=O)(=O)N(CC(=O)N2CCN(c3ccccc3F)CC2)C2CCCCC2)cc1 | ? | 4.6µM* | 10% | -1% | -11% | 4%
CC1=Nc2ccccc2/C1=C\c1sc(Nc2ccc(C)cc2)nc1O | ? | 1.5µM* | ? | 0.92µM* | 0.65µM* | 1.3µM*
O=C(O)c1ccccc1NS(=O)(=O)c1cccc(-n2sc3ccccc3c2=O)c1 | i | ? | 15µM* | -5% | ? | ?
Cc1cc(C)c(OCCOCCN2CCN(C)CC2)c(Cl)c1 | i | i | 5.8µM* | -1% | 3% | -34%
Cc1cc(/C=C(/C#N)C(=O)O)c(C)n1CCC(C)C | i | i | ? | 0% | -1% | -94%
CCNC(=S)N/N=C1\CCCCc2ccccc21 | i | 16µM* | 28% | 8% | 8% | -2%
COc1ccc(NC(=O)CC2CC3CCC2C3)cc1S(=O)(=O)N1CCOCC1 (centres undefined) | i | 13µM* | 9% | 16% | 6% | -2%
CCCCCCCN(CCCCCCC)c1ccc(/C=C/c2ccnc3ccccc23)cc1 | i | ? | / | / | / | /
CCOC(=O)C(=CNc1ccc(-c2ccco2)c(Cl)c1)C(=O)OCC | i | i | 21µM* | -1% | 0% | 18%
CCN1CCN(c2cc(C)c3cc(NC(=S)NCCN(C)C)ccc3n2)CC1 | i | i | 6% | -20% | ? | -6%
Nc1cc2c(cc1C(=O)c1ccccc1F)OCCO2 | i | i | 8% | 2% | 5% | -8%
O=C(CSC1=NS(=O)(=O)c2ccccc21)Nc1ccccc1 | 15µM* | i | ? | -2% | -2% | 1%
SMILES | KB-3-1 cytotox | KB-V1 MDR tox | MCF10A rereplic | HT1080NT lethal | HT1080 IDH1KD tx | SW480 rerep
Cc1cccc(C)c1NC(=S)NC(=O)CCc1ccccc1 | i | ? | ? | 10µM* | 11µM* | 3.3µM*
COc1ccc(N2CCN(C(=O)c3ccc(CS(=O)(=O)c4ccccc4C)o3)CC2)cc1 | i | ? | 12% | -23% | ? | 9%
O=C(CCl)Nc1ccc(-c2ccccc2)cc1 | ? | ? | 16µM* | 4.6µM* | 9.2µM* | ?
CCOC(=O)c1cnc2c(OC)cccc2c1Nc1cccc(O)c1 | ? | 13µM* | / | / | / | /
COc1cccc(N2CCN(C(=O)C3Cc4ccccc4N3C(C)=O)CC2)c1 (centres undefined) | i | i | / | / | / | /
C[C@](N)(Cc1ccc(O)c(O)c1)C(=O)O | i | i | -54% | -28% | -1% | 2.8µM*!
Cc1ccc(C)c(N(C(=O)Cc2cccs2)C(C(=O)NC2CCCC2)c2ccc(C)o2)c1 (centres undefined) | i | ? | 7% | -2% | 6% | 0%
COc1cccc(CNC(=O)c2cc3c(=O)n(Cc4cccnc4)ccc3nc2C)c1 | i | i | / | / | / | /
O=C(Cc1ccccc1)NNc1c2ccccc2nc2ccccc12 | i | i | -8% | -23% | -11% | -20%
COc1ccc(-n2c(SCC(=O)NCCCN3CCCC3=O)nnc2C(C)N2CCCCC2)cc1 (centres undefined) | i | i | 1.3µM* | -7% | 3% | -27%
Cc1ccc(CNC(=O)c2oc3ccc(S(=O)(=O)N4CCCC(C)C4)cc3c2C)cc1 (centres undefined) | i | i | / | / | / | /
COc1ccc(NC(=O)C(NC(=O)c2ccccc2)C(C)C)cc1 (centres undefined) | i | 21µM* | 6% | 0% | ? | 0%
CC1(C)Cc2ccccc2C2=NNC(=O)C2=N1 | ? | ? | ? | 23µM* | 7.3µM* | 8.2µM*
C/C(=N\NC(=O)CN1CCCCC1)c1ccccc1O | i | i | 15% | -22% | ? | 6.5µM*
COc1ccccc1N(C)S(=O)(=O)c1ccc(C(=O)NCC(C)C)cc1 | i | 23µM* | 2% | 5% | 4% | -5%

Screening results from PubChem BioAssay.
